PubChem BioAssay (Tox21)
“And” between values parts separate entries of the source, which are not always exact repeats. Equal entries are not always repeated. Inconclusive results are not listed. The source made the active and inactive calls. Unless noted, the call rests on the fitted dose curve; in most records, active means well fitted curve in the direction sought with a large enough effect in the repeat runs; inconclusive means weak or mixed curves; inactive means no such curve, though single readings can be large; an effect the other way counts as inactive or inconclusive.

Key:
[1] = qHTS assay to test for compound auto fluorescence at 460 nm (blue) in HEK293 cell free culture (AID 720681)
Procedure, shortened: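 Compounds were added to cell-free DMEM with 10% FBS and fluorescence read directly. The blue channel used 405 nm excitation and 460 nm emission, with triamterene as the reference fluorophore.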

[2] = qHTS assay to test for compound auto fluorescence at 535 nm (green) in HEK293 cell free culture (AID 720682)
Procedure, shortened: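 No cells present: wells hold DMEM supplemented with 10% FBS, into which compound or vehicle is pinned. Green emission is then recorded (485 nm excitation, 535 nm emission) and scaled to fluorescein.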

[3] = qHTS assay to test for compound auto fluorescence at 590 nm (red) in HEK293 cell free culture (AID 720683)
Procedure, shortened: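 Cell-free wells of DMEM with 10% FBS received compound, and intrinsic fluorescence was read at excitation/emission 540/590 nm. Values expressed as equivalence to Rose Bengal sodium.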

[4] = qHTS assay to test for compound auto fluorescence at 590 nm (red) in HepG2 cell free culture (AID 720684)
Procedure, shortened: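 Rose Bengal sodium served as the reference for red signal. Test compounds were dispensed into serum-containing MEM (10% FBS) without cells, and plates were read at 540/590 nm.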

[5] = qHTS assay to test for compound auto fluorescence at 535 nm (green) in HepG2 cell free culture (AID 720686)
[6] = qHTS assay to test for compound auto fluorescence at 460 nm (blue) in HepG2 cells (AID 720687)
Procedure, shortened: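 HepG2 cells in MEM with 10% FBS, attached overnight at 37 C, were exposed to compound or DMSO for 1 hr at 37 C, 5% CO2. Blue fluorescence was read at 405/460 nm, with triamterene as reference fluorophore.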

[7] = target: Glucocorticoid receptor (Homo sapiens) (UniProt P04150); experiment: qHTS assay to identify small molecule agonists of the glucocorticoid receptor (GR) signaling pathway (AID 720691; active means well fitted activation curve with a large enough effect in the signal ratio in the repeat runs, not every such curve was filed as active; the % refers to the signal ratio)
Sequence of Glucocorticoid receptor (Homo sapiens) (P04150 whole entry, looked up): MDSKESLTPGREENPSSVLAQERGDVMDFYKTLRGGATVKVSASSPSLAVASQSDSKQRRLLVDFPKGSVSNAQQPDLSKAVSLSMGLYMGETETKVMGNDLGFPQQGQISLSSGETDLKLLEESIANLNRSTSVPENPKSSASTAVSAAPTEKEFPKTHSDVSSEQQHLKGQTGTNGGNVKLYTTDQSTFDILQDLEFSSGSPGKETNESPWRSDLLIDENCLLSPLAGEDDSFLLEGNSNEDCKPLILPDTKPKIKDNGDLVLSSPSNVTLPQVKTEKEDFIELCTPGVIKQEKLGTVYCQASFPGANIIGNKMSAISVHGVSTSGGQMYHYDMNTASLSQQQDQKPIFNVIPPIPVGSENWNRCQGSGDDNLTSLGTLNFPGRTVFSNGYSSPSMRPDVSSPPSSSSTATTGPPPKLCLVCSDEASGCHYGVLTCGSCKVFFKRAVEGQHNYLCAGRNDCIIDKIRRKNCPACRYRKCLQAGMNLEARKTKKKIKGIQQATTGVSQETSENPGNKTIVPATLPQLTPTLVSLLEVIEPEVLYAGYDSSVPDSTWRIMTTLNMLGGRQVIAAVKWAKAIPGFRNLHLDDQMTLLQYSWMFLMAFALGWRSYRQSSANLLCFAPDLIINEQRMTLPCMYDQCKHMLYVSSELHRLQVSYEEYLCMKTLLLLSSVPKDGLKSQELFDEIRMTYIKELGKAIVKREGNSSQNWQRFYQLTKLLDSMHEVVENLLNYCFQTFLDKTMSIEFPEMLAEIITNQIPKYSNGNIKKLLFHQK
Procedure, shortened: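 Steps: seed GR-bla HeLa cells, incubate 4 h at 37 C/5% CO2; pin-transfer DMSO-dissolved compounds; incubate 18 h at 37 C; add LiveBLAzer B/G FRET substrate; after 2 h at room temperature, measure fluorescence.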

[8] = target: Glucocorticoid receptor (Homo sapiens) (UniProt P04150); experiment: qHTS assay to identify small molecule antagonists of the glucocorticoid receptor (GR) signaling pathway (AID 720692; active means well fitted inhibition curve with a large enough effect in the signal ratio in the repeat runs, not every such curve was filed as active; the % refers to the signal ratio; further: potency means the concentration at half of the fitted maximal effect)
Procedure, shortened: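 Antagonism was scored as loss of dexamethasone-driven (5 nM final) reporter signal in HeLa cells bearing a glucocorticoid response element–beta-lactamase construct, after 18 h compound exposure at 37 C and 2 h FRET substrate loading.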

[9] = qHTS assay for identifying genotoxic compounds that show differential cytotoxicity against isogenic chicken DT40 cell lines with known DNA damage response pathways - Rev3 mutant cell line (AID 743014); further: nearly all actives have a fitted effect of over 55% in size; further: potency means the concentration at half of the fitted maximal effect
[10] = qHTS assay for identifying genotoxic compounds that show differential cytotoxicity against isogenic chicken DT40 cell lines with known DNA damage response pathways - Rad54/Ku70 mutant cell line (AID 743015); further: nearly all actives have a fitted effect of over 60% in size; further: potency means the concentration at half of the fitted maximal effect
[11] = qHTS assay to identify small molecule antagonists of the androgen receptor (AR) signaling pathway using the MDA cell line - cell viability counter screen (AID 743041; further: nearly all actives have a fitted effect of over 45% in size; further: potency means the concentration at half of the fitted maximal effect)
Procedure, shortened: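 Cytotoxicity counter screen: MDA-kb2 AR-luc cells, compound + R1881, 16 h, 37C, 0% CO2; CellTiter-Fluor added at 15.5 h, fluorescence read after 30 min.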

[12] = qHTS assay to test for compound auto fluorescence at 460 nm (blue) in HepG2 cell free culture (AID 720685)
Procedure, shortened: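 Cell-free plates of MEM plus 10% FBS received 23 nL compound or DMSO vehicle; blue-channel (405/460 nm) intensity scored against triamterene as reference fluorophore.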

[13] = qHTS assay to identify small molecule antagonists of the glucocorticoid receptor (GR) signaling pathway - cell viability counter screen (AID 720693); further: nearly all actives have a fitted effect of over 55% in size; further: potency means the concentration at half of the fitted maximal effect
[14] = qHTS assay for identifying genotoxic compounds that show differential cytotoxicity against isogenic chicken DT40 cell lines with known DNA damage response pathways - wild type cell line (AID 743012); further: nearly all actives have a fitted effect of over 60% in size; further: potency means the concentration at half of the fitted maximal effect
Procedure, shortened: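 Cytotoxicity in repair-proficient parental chicken DT40 cells serves as the comparator for Rad54/Ku70- and Rev3-deficient lines. Cells were exposed to compounds for 40 h at 37 C/5% CO2, and ATP-based luminescence (CellTiter-Glo) measured viability.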

[15] = qHTS assay to identify small molecule antagonists of the androgen receptor (AR) signaling pathway - cell viability counter screen (AID 743033; further: nearly all actives have a fitted effect of over 45% in size; further: potency means the concentration at half of the fitted maximal effect)
[16] = target: Androgen receptor (Homo sapiens) (UniProt P10275); experiment: qHTS assay to identify small molecule antagonists of the androgen receptor (AR) signaling pathway (AID 743035; active means well fitted inhibition curve with a large enough effect in the signal ratio in the repeat runs, not every such curve was filed as active; the % refers to the signal ratio)
Sequence of Androgen receptor (Homo sapiens) (P10275 whole entry, looked up): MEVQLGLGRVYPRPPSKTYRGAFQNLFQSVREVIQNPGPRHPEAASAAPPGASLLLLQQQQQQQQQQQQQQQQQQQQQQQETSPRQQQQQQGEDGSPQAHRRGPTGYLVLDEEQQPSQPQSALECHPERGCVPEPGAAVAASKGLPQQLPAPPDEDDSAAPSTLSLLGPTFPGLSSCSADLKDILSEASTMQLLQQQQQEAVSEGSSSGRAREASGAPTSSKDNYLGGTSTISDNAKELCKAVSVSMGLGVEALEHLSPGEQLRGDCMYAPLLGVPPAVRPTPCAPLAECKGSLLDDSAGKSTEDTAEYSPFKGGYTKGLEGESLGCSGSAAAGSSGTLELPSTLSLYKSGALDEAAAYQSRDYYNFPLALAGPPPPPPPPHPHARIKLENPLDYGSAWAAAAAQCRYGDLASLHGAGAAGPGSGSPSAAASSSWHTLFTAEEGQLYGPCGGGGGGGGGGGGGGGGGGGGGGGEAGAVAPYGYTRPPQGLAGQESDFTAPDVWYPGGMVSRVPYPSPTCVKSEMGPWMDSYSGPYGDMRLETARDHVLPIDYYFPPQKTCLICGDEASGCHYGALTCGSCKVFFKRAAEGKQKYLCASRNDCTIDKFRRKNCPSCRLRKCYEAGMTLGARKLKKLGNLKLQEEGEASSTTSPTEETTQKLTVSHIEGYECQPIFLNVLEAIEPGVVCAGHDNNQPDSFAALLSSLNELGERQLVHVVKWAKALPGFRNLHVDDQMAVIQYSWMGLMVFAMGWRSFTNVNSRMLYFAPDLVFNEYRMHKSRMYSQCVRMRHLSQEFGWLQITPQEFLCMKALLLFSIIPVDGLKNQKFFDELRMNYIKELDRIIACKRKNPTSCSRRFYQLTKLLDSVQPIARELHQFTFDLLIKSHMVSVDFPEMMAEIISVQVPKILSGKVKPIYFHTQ
Procedure, shortened: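 Steps: seed AR-UAS-bla GripTite HEK293 cells, incubate 4 h at 37C; pin in test compound, then add agonist R1881; incubate 16 h at 37C; add LiveBLAzer B/G FRET substrate, 2 h at room temperature; read fluorescence.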

[17] = target: Androgen receptor (Homo sapiens) (UniProt P10275); experiment: qHTS assay to identify small molecule agonists of the androgen receptor (AR) signaling pathway (AID 743036; active means well fitted activation curve with a large enough effect in the signal ratio in the repeat runs, with a control signal flat, not every such curve was filed as active; the % refers to the signal ratio)
Procedure, shortened: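 Quantitative HTS of the Tox21 10K library in HEK293 cells bearing a stably integrated UAS-controlled beta-lactamase reporter. Compound exposure lasted 16 h at 37C. Reporter activity was detected by FRET substrate fluorescence after 2 h at room temperature.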

[18] = target: Androgen receptor (Homo sapiens) (UniProt P10275); experiment: qHTS assay to identify small molecule agonists of the androgen receptor (AR) signaling pathway using the MDA cell line (AID 743040; further: nearly all actives have a fitted effect of over 20% in size); details: MDA-kb2 AR-luc cells, MMTV luciferase, 16 h; activity change: at 70.3 µM (top of the series), active compounds read high
Procedure, shortened: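 Luciferase read-out, ONE-Glo, 30 min RT. Cells: MDA-kb2 AR-luc, MMTV promoter with AR and GR response elements. Compound exposure 16 h, 37C, 0% CO2, after 5 h pre-incubation. qHTS agonist mode.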

[19] = target: Androgen receptor (Homo sapiens) (UniProt P10275); experiment: qHTS assay to identify small molecule antagonists of the androgen receptor (AR) signaling pathway using the MDA cell line (AID 743042; further: nearly all actives have a fitted effect of over 55% in size)
Procedure, shortened: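 MDA-kb2 breast carcinoma cells carrying MMTV-luciferase (AR/GR responsive) were co-treated with compounds and the agonist R1881 for 16 h at 37C. Inhibition read as ONE-Glo luminescence; CellTiter-Fluor fluorescence measured in parallel for cytotoxicity.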
On the % scale 0 is the no-effect control and ±100 the full control effect.

CCCC[N+]1(C)[C@@H]2CC(OC(=O)[C@H](CO)c3ccccc3)C[C@H]1[C@@H]1O[C@@H]12 (some centres undefined)
inactive: outcome [1] | outcome [2] | outcome [3] | outcome [4] | outcome [5] | outcome [6] | Potency [7] | Potency [8] | Potency [9] | Potency [10] | Potency [11]

O=C(O)C(F)(F)C(F)(F)C(F)(F)C(F)(F)C(F)(F)F
inactive: outcome [1] | outcome [2] | outcome [3] | outcome [4] | outcome [12] | outcome [5] | outcome [6] | Potency [7] | Potency [8] | Potency [13] | Potency [14] | Potency [10] | Potency [15] | Potency [11]

O=C(N/N=C/c1ccc([N+](=O)[O-])o1)c1cc([N+](=O)[O-])cc([N+](=O)[O-])c1O
inactive: outcome [1] | outcome [2] | outcome [3] | outcome [4] | outcome [5] | outcome [6] | Potency [7] | Potency [8] | Potency [13] | Potency [14]

N#CC(C#N)=C(C#N)C#N
inactive: outcome [1] | outcome [2] | outcome [3] | outcome [4] | outcome [12] | outcome [5] | outcome [6] | Potency [7] | Potency [8] | Potency [13] | Potency [14] | Potency [9] | Potency [15] | Potency [11]

CCCN(CCOc1c(Cl)cc(Cl)cc1Cl)C(=O)n1ccnc1
inactive: outcome [1] | outcome [2] | outcome [3] | outcome [12] | outcome [6] | Potency [7] | Potency [13] | Potency [11]
active: Potency [14] 27.3 µM | Potency [9] 31.3 µM and 30.6 µM | Potency [10] 49.6 µM and 27.3 µM | Potency [15] 25.1 µM

Cc1cnc(C2=NC(C)(C(C)C)C(=O)N2)c(C(=O)O)c1 (centres undefined)
inactive: outcome [1] | outcome [2] | outcome [3] | outcome [12] | outcome [5] | outcome [6] | Potency [7] | Potency [8] | Potency [13] | Potency [14] | Potency [9] | Potency [10] | Potency [15] | Potency [16] | Potency [17] | Potency [18] | Potency [11] | Potency [19]

CCNC(=O)NC(=O)/C(C#N)=N/OC
inactive: outcome [1] | outcome [2] | outcome [3] | outcome [4] | outcome [12] | outcome [5] | outcome [6] | Potency [13] | Potency [14] | Potency [9] | Potency [10] | Potency [15] | Potency [11]

O=C1c2ccccc2C(=O)N1SC(Cl)(Cl)Cl
active: Potency [13] 17.1 µM and 13.8 µM | Potency [14] 603 nM and 154 nM | Potency [9] 67.6 nM and 109 nM | Potency [10] 135 nM and 154 nM | Potency [15] 2.71 µM and 3.09 µM | Potency [11] 21.7 µM
inactive: outcome [1] | outcome [2] | outcome [3] | outcome [4] | outcome [12] | outcome [5] | outcome [6]

Nc1c(Br)cc(Br)c2c1C(=O)c1ccccc1C2=O
inactive: fluorescence, % of fluorescent control [1] -0.168% [at 18.6 µM] | activity change [2] 0.0661% [at 18.6 µM] | fluorescence, % of fluorescent control [3] -0.754% [at 18.6 µM] | fluorescence, % of Rose Bengal [4] -0.122% [at 18.6 µM] | fluorescence, % of fluorescent control [12] -0.366% [at 18.6 µM] | fluorescence, % of fluorescein control [5] -0.0249% [at 18.6 µM] | fluorescence, % of fluorescent control [6] -0.122% [at 18.6 µM] | Potency [14] | Potency [9] | Potency [10] | Potency [15] | Potency [17] | Potency [18] | Potency [11] | Potency [19]

NC(=S)c1c(Cl)cccc1Cl
inactive: outcome [1] | outcome [2] | outcome [3] | outcome [4] | outcome [5] | outcome [6] | Potency [7] | Potency [8] | Potency [13] | Potency [15] | Potency [11]

CC(=O)NNc1ccccc1
active: Potency [8] 10.9 µM | Potency [14] 1.52 µM | Potency [9] 2.15 µM | Potency [10] 1.71 µM
inactive: outcome [1] | outcome [2] | outcome [3] | outcome [4] | outcome [12] | outcome [5] | outcome [6] | Potency [16] | Potency [17] | Potency [18] | Potency [11] | Potency [19]

NP(N)(=O)NC(=O)c1ccc(F)cc1
inactive: outcome [1] | outcome [2] | outcome [3] | outcome [4] | outcome [12] | outcome [5] | outcome [6] | Potency [7] | Potency [8] | Potency [14] | Potency [9] | Potency [10] | Potency [15] | Potency [17] | Potency [18] | Potency [11] | Potency [19]

C=CCSSCC=C
inactive: outcome [1] | outcome [2] | outcome [3] | outcome [4] | outcome [12] | outcome [5] | outcome [6] | Potency [13] | Potency [14] | Potency [9] | Potency [10] | Potency [15] | Potency [11]

[Cl-].[Cl-].[Hg+2]
inactive: outcome [1] | outcome [2] | outcome [3] | outcome [4] | outcome [12] | outcome [5] | outcome [6]
active: Potency [14] 841 nM and 3.84 µM and 193 nM | Potency [9] 2.66 µM and 1.92 µM and 386 nM | Potency [10] 1.68 µM and 1.36 µM and 217 nM | Potency [15] 9.52 µM and 1.54 µM and 9.77 µM | Potency [11] 24.8 µM and 54.2 µM and 61.1 µM

CCCC[N+](CCCC)(CCCC)CCCC
inactive: outcome [1] | outcome [2] | outcome [3] | outcome [4] | outcome [12] | outcome [5] | outcome [6] | Potency [7] | Potency [13] | Potency [15] | Potency [11]
active: Potency [14] 4.32 µM | Potency [9] 3.85 µM | Potency [10] 2.43 µM

O=[N+]([O-])O[C@H]1CO[C@H]2[C@@H]1OC[C@H]2O[N+](=O)[O-]
inactive: outcome [1] | outcome [2] | outcome [3] | outcome [4] | outcome [12] | outcome [5] | outcome [6] | Potency [7] | Potency [13] | Potency [14] | Potency [9] | Potency [10] | Potency [15] | Potency [11]

C[C@]12CC[C@H]3[C@@H](CCC4=CC(=O)CC[C@@H]43)[C@@H]1CC[C@@H]2OC(=O)CCc1ccccc1
inactive: outcome [1] | outcome [2] | outcome [3] | outcome [12] | outcome [5] | outcome [6] | Potency [7] | Potency [9] | Potency [10] | Potency [15] | Potency [11]
active: Potency [8] 6.74 µM
